# Screening data from PubChem BioAssay.
# hgDAF-12 ag – hgDAF-12 agonism, primary luciferase screen | activation, % at 6.8 µM | HEK293 GAL4-hgDAF12 UAS-luciferase reporter, agonist luminescence; normalized to butyrate control | actives 1.8% (n = 370,000) | AID 687014;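 active = activation above a cutoff set at the mean of all screened compounds plus 3 SD, cut at about 10% in these data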;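 note: 0% = DMSO wells and 100% = sodium butyrate wells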
# ssDAF12 agonist – activators of S. stercoralis DAF-12 nuclear receptor | HEK293 ssDAF-12/GRIP1 lit1-tk-luc reporter, luminescence; % of 3 µM dafachronic acid response | actives 1% (n = 370,000) | activation, % at 6.8 µM;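 active = activation above the mean over all tested compounds plus 3 SD, cut at about 0.9% in these data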;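 note: 0% = DMSO-only wells and 100% = 3 µM delta7-dafachronic acid wells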
# DAX1 inh-1 – NR0B1 (DAX1) inhibition. P51843. HEK293 Gal4-DAX1 luciferase reporter, luminescence. inhibition, % at 6.75 µM. actives 0.99% (n = 340,000);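 active = inhibition above the mean over all tested compounds plus 3 SD, cut at about 4.2% in these data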;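 note: 0% = DAX1-transfected cells with DMSO and 100% = empty-vector control cells with DMSO; inhibition shows as a rise in luminescence from relieved DAX1 repression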
# hcDAF12 agonist – H. contortus DAF-12 activation, primary screen; HEK293 hcDAF-12 lit1-tk-luc reporter, luminescence; 0% DMSO, 100% Δ7-dafachronic acid; activation, % at 6.8 µM; actives 1.4% (n = 370,000); AID 652067;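 active = activation above the mean of all tested compounds plus 3 SD, cut at about 5.5% in these data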;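 note: 100% = response to 3 µM Δ7-dafachronic acid high control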
# DAX1 inh-2 – inhibitors of DAX1 repression of SF-1 activated StAR promoter. actives 1.1% (n = 370,000). inhibition, % at 6.8 µM. HEK293T StAR-luciferase reporter, SF-1/DAX-1 repression relief;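 active = inhibition above the mean over all tested compounds plus 3 SD, cut at about 3.6% in these data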;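 note: 0% = DAX-1 cells with DMSO and 100% = cells lacking DAX-1 with DMSO; higher inhibition means more luminescence from relief of DAX-1 repression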
# DAX1 inh confirm – confirmation of human DAX1 (NR0B1) inhibitors. shares compounds with DAX1 inh-2. inhibition, % at 6.8 µM. actives 87% (n = 2,400). HEK293T StAR-promoter luciferase reporter, SF-1/DAX-1 repression;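 active = inhibition above the average of every tested compound plus 3 SD, cut at about 3.8% in these data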;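 note: 0% = DAX-1 cells with DMSO and 100% = no DAX-1 control cells with DMSO; active compounds raise luminescence by relieving repression of the StAR reporter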
# Target sequence (P51843 whole entry, looked up): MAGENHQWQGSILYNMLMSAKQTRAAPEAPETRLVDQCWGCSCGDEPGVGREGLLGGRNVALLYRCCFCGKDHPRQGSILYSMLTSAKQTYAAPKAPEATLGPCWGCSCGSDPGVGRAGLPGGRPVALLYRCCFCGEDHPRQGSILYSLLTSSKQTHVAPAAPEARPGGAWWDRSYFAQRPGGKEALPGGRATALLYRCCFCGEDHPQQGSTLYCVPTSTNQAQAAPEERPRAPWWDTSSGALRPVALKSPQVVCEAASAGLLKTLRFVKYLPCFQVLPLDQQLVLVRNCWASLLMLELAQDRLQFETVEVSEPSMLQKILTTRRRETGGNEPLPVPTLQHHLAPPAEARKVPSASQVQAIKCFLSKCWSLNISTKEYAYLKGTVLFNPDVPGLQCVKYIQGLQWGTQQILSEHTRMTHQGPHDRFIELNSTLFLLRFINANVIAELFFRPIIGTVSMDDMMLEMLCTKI
# SF1 mutant ctr – nonselective inhibitor or artifact in SF-1 mutant DAX1 counter-screen; shares compounds with DAX1 inh-2; inhibition, % at 6.8 µM; AID 652136; HEK293 StAR-luciferase, SF-1 AF2 mutant, luminescence; actives 78% (n = 2,400);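 active = inhibition above the mean of all tested compounds plus 3 SD, cut at about 3% in these data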;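 note: 0% = DAX-1 transfected cells with DMSO and 100% = cells without DAX-1 with DMSO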
# Active calls of the source: *; nt = not tested or not shown. Only some compounds are listed: those with a hit (about 4.1% of all), similar ones and a draw of the others.
SMILES,hgDAF-12 ag,ssDAF12 agonist,DAX1 inh-1,hcDAF12 agonist,DAX1 inh-2,DAX1 inh confirm,SF1 mutant ctr
Nc1c(C(=O)N2CCCC2)sc2nc3c(cc12)CCCCCC3,7,-1,2,3,3,nt,nt
CCc1nnc(NC(=O)C2COc3ccccc3O2)s1 (stereo unspecified),8,0,2,2,4.5*,6.3*,4.0*
CC1CCN(CCCNC(=O)CCc2nnc3n(CCc4ccccc4)c(=O)c4ccccc4n23)CC1,-3,-1,0,1,5.7*,-1,0
CCn1c(=O)c2[nH]c(SC)nc2n(CC)c1=O,-2,-1,2,-1,0,nt,nt
O=C(Nc1nnc(C2CC2)s1)C1COc2ccccc2O1 (stereo unspecified),12*,-1,2,3,5.7*,11*,5.5*
CC(C)c1ccc(NC(=O)c2ccc3snnc3c2)cc1,12*,0,1,5,5.0*,3,1
CCOc1ccc(CCNC(=O)COC(=O)c2cc(OC)c(OC)c(OC)c2)cc1OCC,-2,-2,nt,-3,1,nt,nt
Nc1cnn(C2OC(CO)C(O)C2O)c(=O)n1 (stereo unspecified),-4,-2,-1,1,4.6*,6.8*,0
COc1ccc(C(CNC(=O)c2ccc(C)c(S(=O)(=O)Nc3ccccc3OC)c2)N2CCCC2)cc1 (stereo unspecified),3,-1,1,2,5.3*,6.2*,5.3*
CC(=O)c1cc(-c2ccccc2)c(=O)n2c1CCC2,1,-1,nt,1,0,nt,nt
Nc1c(C(=O)Nc2ccc3c(c2)OCCO3)nnn1Cc1ccc(Cl)cc1,12*,0,2,5,8.7*,7.7*,5.2*
COc1ccccc1CN1CCC(CNS(=O)(=O)c2cc(-c3onc(C)c3C)ccc2OC)CC1,-2,-2,1,-2,4.6*,3,3.1*
CC(OC(=O)CC1CCCC1)C(=O)Nc1ccc(S(N)(=O)=O)cc1 (stereo unspecified),1,-1,-1,0,4.9*,2,1
COc1ccc(-c2ccc(NC(=O)c3ccc(Br)o3)cc2)nn1,4,0,1,0,5.2*,5.6*,4.2*
COc1cc2c(O)c3c(c(-c4ccc5c(c4)OCO5)c2cc1OC)C(=O)OC3,-6,-2,-1,-2,6.6*,15*,-5
Nc1c(C(=O)Nc2ccc3c(c2)OCCO3)nnn1Cc1cccc(F)c1,7,-1,2,0,7.7*,9.4*,5.3*
COC(=O)[C@]12C[C@H](CC(=O)N3CCN(C(=O)c4ccco4)CC3)C(=O)N(CCc3ccc(OC)c(OC)c3)C1=C[C@H](C(C)(C)C)O[C@@H]2C,-4,-1,nt,-4,0,nt,nt
Cc1ccnc(NC(=O)c2ccc3c(c2)NC(=O)C(C)S3)c1 (stereo unspecified),6,0,-2,4,11*,9.2*,3.9*
C=C(c1ccc2nc(NC(=O)OC)[nH]c2c1)c1cccs1,5,0,0,2,7.7*,37*,-8
Cc1ccc(OCc2cc(C(=O)N3CC4C[C@@H]5CC3C[C@H](C4)C5)no2)cc1C,11*,0,2,5,5.2*,2,3.6*
O=C(NCc1ccccc1)C(c1ccccc1)n1c(=O)c(-c2cc3ccccc3[nH]2)nc2ccccc21 (stereo unspecified),4,0,nt,4,2,nt,nt
COc1cccc(N=CNc2cccc(OC)c2)c1,9,0,1,2,4.7*,5.4*,3.4*
O=C(/C=C/c1c(F)cccc1Cl)Nc1ccc(S(=O)(=O)Nc2ncccn2)cc1,2,0,0,2,1,nt,nt
Cc1cc(CN(C)C(=O)c2ccc3nc(Cc4ccccc4F)oc3c2)n[nH]1,0,-1,0,-2,-1,nt,nt
N/C(=N\OC(=O)c1ccccc1)c1ccn[nH]1,10,1,1,4,12*,8.2*,4.9*
SMILES,hgDAF-12 ag,ssDAF12 agonist,DAX1 inh-1,hcDAF12 agonist,DAX1 inh-2,DAX1 inh confirm,SF1 mutant ctr
CSc1nc(N)c2cn[nH]c2n1,3,0,0,1,0,nt,nt
Cc1ccc(OCC(=O)c2cc(C)n(C3CC3)c2C)c([N+](=O)[O-])n1,0,-2,1,1,1,nt,nt
CCCCN(CC)CCCNC(=O)c1cc2c(=O)n(C)c3ccccc3c2n1C,1,-2,3,-1,4.7*,8.7*,2
COCC(=O)NNC(=O)c1ccccc1OC,1,0,-1,3,0,nt,nt
CC(=O)Nc1ccccc1NC(=O)C/C(C)=N/NC(=O)c1ccccn1,10,0,1,7.5*,4.6*,2,3.4*
CCOc1ccc(Oc2ccc(NC(=O)CSc3nncn3C)cc2)cc1,3,-1,-2,-1,-1,nt,nt
O=c1[nH]c(COc2ccc(Cl)cc2Cl)nc2ccccc12,7,0,1,0,5.2*,13*,6.8*
CCOC(=O)N1CCN(C(=O)c2ccc3nc(N4CCC(C)CC4)sc3c2)CC1,0,-2,-2,-1,-1,nt,nt
O=C(O)c1ccccc1NS(=O)(=O)c1cccc(NS(=O)(=O)c2cc(Br)ccc2Br)c1,1,-1,-1,0,0,nt,nt
O=C(CSc1nnc(-c2ccccc2F)o1)N1CCNC1=O,10,0,1,5,7.7*,11*,6.8*
Cc1cscc1-c1ccc(C(=O)Nc2c(C)cccc2C)o1,-4,-1,nt,-3,4.5*,-1,0
Cc1cc(O)c(N=Nc2ccc(C(=O)O)cc2)cc1C,8,0,4.3*,3,5.2*,21*,7.7*
COc1ccc(C(CNC(=O)c2cccc(S(=O)(=O)Nc3ccccc3OC)c2)N2CCCC2)cc1 (stereo unspecified),0,-1,1,-1,5.7*,6.3*,3.4*
C=CCc1cc(/C=N/n2cnnc2)cc(OCC)c1O,1,-1,1,0,0,nt,nt
Cc1ccc(OCC(=O)Nc2ccon2)c([N+](=O)[O-])c1,6,0,2,3,5.3*,6.5*,3.7*
CC(C)=CC(=O)Nc1ccc2c(c1)OCO2,10,0,0,5,6.1*,12*,7.7*
O=C(Nc1nccs1)c1ccc(-c2ccccc2[N+](=O)[O-])o1,10,0,1,3,5.2*,7.2*,6.3*
COc1cccc(Cn2cc(COC(=O)N3CCCC3)nn2)c1,-1,-2,nt,-2,0,nt,nt
CCOc1cc(N2CCC(O)CC2)ccc1Nc1ncc2c(n1)N(C)c1ccccc1C(=O)N2C,-8,0,nt,4,5.9*,0,-9
